Reference: PubChem BioAssay (Tox21)
Several values for one entry are separate records, joined by “and”; a condition that tells them apart may be missing. Identical values can stand only once. Results filed as inconclusive are left out. Entries that show only a call come without a potency. Some structures have more than one record in an assay (separate samples or runs), and their calls can disagree. Activity calls are given as the source filed them. Calls come from the whole dose curve; as a rule, active = well fitted curve in the direction sought with a large enough effect in the repeat runs; inconclusive = weak or mixed curves; inactive = no such curve, though single readings can be large; an effect the other way counts as inactive or inconclusive.

Legend:
[1] = Caspase-3/7 induction in HepG2 cells by small molecules, qHTS assay (AID 1346978); note: nearly all actives have a fitted effect of over 15% in size
Outline: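 Caspase-3/7 induction was measured by Caspase-Glo 3/7 luminescence (30 min, room temperature) after a 17 hr compound exposure of wild-type HepG2 cells seeded at 2,000 per well and pre-incubated 5 hr.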

[2] = Caspase-3/7 induction in CHO-K1 cells by small molecules, qHTS cell viability counter screen (AID 1346979); note: nearly all actives have a fitted effect of over 35% in size; note: potency is the fitted concentration of half-maximal effect
Outline: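 To flag cytotoxic compounds, treated CHO-K1 wild-type cells were given CellTiter-Fluor at 16hr and read fluorescently after 1hr at 37C; the caspase-3/7 luminescence was measured in these same wells.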

[3] = Caspase-3/7 induction in CHO-K1 cells by small molecules, qHTS assay (AID 1346980); note: nearly all actives have a fitted effect of over 15% in size
Outline: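 Luminescent Caspase-Glo 3/7 read (30min, room temperature) quantified apoptosis induction. Cells were wild-type CHO-K1, treated with compound for 17hr at 37 C and 5% CO2.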

[4] = Caspase-3/7 induction in HepG2 cells by small molecules, qHTS cell viability counter screen (AID 1346981); note: nearly all actives have a fitted effect of over 30% in size; note: potency is the fitted concentration of half-maximal effect; for activity change, negative = cytotoxicity: series mostly up to about 92 µM
Outline: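 In this quantitative HTS counter screen, compounds delivered in DMSO were left on unmodified HepG2 cells for 16 hr at 37 C. Viability was then determined fluorometrically with CellTiter-Fluor, in parallel with caspase-3/7 induction in the same wells.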

[5] = target: Nuclear receptor subfamily 1 group I member 2 (Homo sapiens) (UniProt O75469); assay: Human pregnane X receptor (PXR) small molecule agonists, qHTS assay (AID 1346982); note: nearly all actives have a fitted effect of over 35% in size; note: potency is the fitted concentration of half-maximal effect
Sequence of Nuclear receptor subfamily 1 group I member 2 (Homo sapiens) (O75469 whole entry, looked up): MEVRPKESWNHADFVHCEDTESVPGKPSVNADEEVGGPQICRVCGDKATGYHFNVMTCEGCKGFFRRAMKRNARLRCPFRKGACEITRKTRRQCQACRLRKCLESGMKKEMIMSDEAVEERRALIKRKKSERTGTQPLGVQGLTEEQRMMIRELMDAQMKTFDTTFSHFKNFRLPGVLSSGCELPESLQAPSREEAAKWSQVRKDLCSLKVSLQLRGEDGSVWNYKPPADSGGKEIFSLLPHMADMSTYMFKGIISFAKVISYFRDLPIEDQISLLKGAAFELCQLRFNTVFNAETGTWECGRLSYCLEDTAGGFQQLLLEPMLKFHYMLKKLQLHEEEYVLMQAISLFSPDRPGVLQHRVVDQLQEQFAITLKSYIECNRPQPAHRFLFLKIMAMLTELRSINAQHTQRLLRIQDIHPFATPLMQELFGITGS
Outline: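 Reporter HepG2 cells expressing PXR-Luc are cultured in charcoal-stripped FBS (5%), treated with compounds for 24 hr at 37 C, and assayed by ONE-Glo luminescence after 30 min at room temperature.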

[6] = target: Cytochrome P450 2D6 (Homo sapiens) (UniProt P10635); assay: Cytochrome P450 Family 2 Subfamily D Member 6 (CYP2D6) small molecule antagonists: luciferase reporter qHTS assay (AID 1671196); note: nearly all actives have a fitted effect of over 50% in size; note: potency is the fitted concentration of half-maximal effect; for activity change, negative = inhibition: series mostly up to about 120 µM
Sequence of Cytochrome P450 2D6 (Homo sapiens) (P10635 whole entry, looked up): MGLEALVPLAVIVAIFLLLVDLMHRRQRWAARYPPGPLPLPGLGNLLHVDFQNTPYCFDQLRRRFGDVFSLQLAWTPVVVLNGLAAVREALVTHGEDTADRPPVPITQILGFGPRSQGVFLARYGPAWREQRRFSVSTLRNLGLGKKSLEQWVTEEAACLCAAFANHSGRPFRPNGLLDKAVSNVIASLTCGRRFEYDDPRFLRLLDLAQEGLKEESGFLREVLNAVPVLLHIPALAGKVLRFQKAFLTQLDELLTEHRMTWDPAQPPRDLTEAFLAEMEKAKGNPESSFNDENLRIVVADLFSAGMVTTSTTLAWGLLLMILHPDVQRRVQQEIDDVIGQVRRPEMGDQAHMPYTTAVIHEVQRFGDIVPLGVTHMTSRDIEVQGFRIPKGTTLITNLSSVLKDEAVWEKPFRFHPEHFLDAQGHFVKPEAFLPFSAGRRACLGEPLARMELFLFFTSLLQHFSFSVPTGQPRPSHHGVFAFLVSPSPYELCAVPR
Outline: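 Test chemicals meet CYP2D6 plus proluciferin substrate (10 min, RT); NADPH regenerating solution then drives turnover for 1 h. Detection reagent halts the reaction; luminescence measured after 20 min.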

[7] = target: Cytochrome P450 2C19 (Homo sapiens) (UniProt P33261); assay: Cytochrome P450 Family 2 Subfamily C Member 19 (CYP2C19) small molecule antagonists: luciferase reporter qHTS assay (AID 1671197); note: nearly all actives have a fitted effect of over 65% in size; note: potency is the fitted concentration of half-maximal effect; for activity change, negative = inhibition: series mostly up to about 120 µM
Sequence of Cytochrome P450 2C19 (Homo sapiens) (P33261 whole entry, looked up): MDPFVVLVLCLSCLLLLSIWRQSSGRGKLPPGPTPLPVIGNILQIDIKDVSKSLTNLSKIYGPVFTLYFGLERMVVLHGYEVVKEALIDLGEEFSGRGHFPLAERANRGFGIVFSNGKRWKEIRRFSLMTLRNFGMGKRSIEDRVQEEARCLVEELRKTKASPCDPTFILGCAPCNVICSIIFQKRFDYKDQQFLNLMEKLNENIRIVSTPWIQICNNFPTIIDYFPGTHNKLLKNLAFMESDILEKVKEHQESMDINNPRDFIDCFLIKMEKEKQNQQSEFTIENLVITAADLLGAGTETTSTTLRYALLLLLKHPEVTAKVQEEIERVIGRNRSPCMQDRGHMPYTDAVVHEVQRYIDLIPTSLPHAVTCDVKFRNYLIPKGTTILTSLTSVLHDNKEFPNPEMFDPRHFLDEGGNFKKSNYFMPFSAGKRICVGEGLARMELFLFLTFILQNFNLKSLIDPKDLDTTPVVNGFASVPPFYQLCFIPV
Outline: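 Quantitative high-throughput screen of the Tox21 library using CYP2C19 with proluciferin substrate. Reaction: NADPH regeneration, 37C, 1 h, after 10 min compound preincubation at room temperature. Readout: luminescence.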

[8] = target: Cytochrome P450 2C9 (Homo sapiens) (UniProt P11712); assay: Cytochrome P450 Family 2 Subfamily C Member 9 (CYP2C9) small molecule antagonists: luciferase reporter qHTS assay (AID 1671198); note: nearly all actives have a fitted effect of over 50% in size; note: potency is the fitted concentration of half-maximal effect; for activity change, negative = inhibition: series mostly up to about 120 µM
Sequence of Cytochrome P450 2C9 (Homo sapiens) (P11712 whole entry, looked up): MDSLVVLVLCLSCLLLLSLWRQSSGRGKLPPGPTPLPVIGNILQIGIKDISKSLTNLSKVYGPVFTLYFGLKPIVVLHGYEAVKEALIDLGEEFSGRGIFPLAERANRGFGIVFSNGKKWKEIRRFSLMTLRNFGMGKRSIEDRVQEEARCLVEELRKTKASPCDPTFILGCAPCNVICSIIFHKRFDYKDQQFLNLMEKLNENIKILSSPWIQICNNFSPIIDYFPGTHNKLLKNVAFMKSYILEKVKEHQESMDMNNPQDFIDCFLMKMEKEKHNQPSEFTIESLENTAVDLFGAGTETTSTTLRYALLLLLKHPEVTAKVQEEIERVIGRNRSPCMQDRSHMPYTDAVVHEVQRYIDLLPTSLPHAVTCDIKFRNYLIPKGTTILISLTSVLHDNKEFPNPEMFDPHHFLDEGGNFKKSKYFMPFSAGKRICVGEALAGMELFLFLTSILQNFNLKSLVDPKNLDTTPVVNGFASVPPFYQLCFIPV
Outline: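 Enzyme-substrate mix preincubated with compound 10 min at room temperature; reaction started with NADPH regeneration solution, 1 h 37C. Luminescent luciferin product read after 20 min detection reagent.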

[9] = target: Cytochrome P450 1A2 (Homo sapiens) (UniProt P05177); assay: Cytochrome P450 Family 1 Subfamily A Member 2 (CYP1A2) small molecule antagonists: luciferase reporter qHTS assay (AID 1671199); note: nearly all actives have a fitted effect of over 50% in size; note: potency is the fitted concentration of half-maximal effect; for activity change, negative = inhibition: series mostly up to about 120 µM
Sequence of Cytochrome P450 1A2 (Homo sapiens) (P05177 whole entry, looked up): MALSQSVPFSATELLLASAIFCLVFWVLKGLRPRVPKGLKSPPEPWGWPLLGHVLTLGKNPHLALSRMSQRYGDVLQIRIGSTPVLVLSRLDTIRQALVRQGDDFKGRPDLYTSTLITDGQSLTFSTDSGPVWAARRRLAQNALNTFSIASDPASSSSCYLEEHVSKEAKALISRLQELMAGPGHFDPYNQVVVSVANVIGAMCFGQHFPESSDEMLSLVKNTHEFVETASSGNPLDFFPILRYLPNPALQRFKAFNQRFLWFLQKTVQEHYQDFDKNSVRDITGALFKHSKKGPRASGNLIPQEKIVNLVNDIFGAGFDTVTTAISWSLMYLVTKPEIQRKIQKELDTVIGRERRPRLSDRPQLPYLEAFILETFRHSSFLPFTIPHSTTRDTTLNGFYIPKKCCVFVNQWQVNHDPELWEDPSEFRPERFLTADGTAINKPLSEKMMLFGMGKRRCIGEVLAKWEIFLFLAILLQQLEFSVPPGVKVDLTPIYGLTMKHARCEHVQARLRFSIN
Outline: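 Steps: enzyme-substrate mix dispensed; test compounds and furafylline control pinned in; 10 min room temperature; NADPH regeneration solution added, 1 h; reaction stopped with luciferin detection reagent; luminescence read after 20 min.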

[10] = target: Voltage-gated inwardly rectifying potassium channel KCNH2 (Homo sapiens) (UniProt Q12809); assay: Human Ether-a-go-go-Related Gene (hERG) channel small molecule antagonists: fluorescence cell-based qHTS assay (AID 1671200); note: nearly all actives have a fitted effect of over 50% in size; note: potency is the fitted concentration of half-maximal effect;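 for activity change, negative = inhibition: hERG-expressing U2OS cells given a thallium stimulus after FluxOR II dye loading; series mostly up to about 77 µM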
Sequence of Voltage-gated inwardly rectifying potassium channel KCNH2 (Homo sapiens) (Q12809 whole entry, looked up): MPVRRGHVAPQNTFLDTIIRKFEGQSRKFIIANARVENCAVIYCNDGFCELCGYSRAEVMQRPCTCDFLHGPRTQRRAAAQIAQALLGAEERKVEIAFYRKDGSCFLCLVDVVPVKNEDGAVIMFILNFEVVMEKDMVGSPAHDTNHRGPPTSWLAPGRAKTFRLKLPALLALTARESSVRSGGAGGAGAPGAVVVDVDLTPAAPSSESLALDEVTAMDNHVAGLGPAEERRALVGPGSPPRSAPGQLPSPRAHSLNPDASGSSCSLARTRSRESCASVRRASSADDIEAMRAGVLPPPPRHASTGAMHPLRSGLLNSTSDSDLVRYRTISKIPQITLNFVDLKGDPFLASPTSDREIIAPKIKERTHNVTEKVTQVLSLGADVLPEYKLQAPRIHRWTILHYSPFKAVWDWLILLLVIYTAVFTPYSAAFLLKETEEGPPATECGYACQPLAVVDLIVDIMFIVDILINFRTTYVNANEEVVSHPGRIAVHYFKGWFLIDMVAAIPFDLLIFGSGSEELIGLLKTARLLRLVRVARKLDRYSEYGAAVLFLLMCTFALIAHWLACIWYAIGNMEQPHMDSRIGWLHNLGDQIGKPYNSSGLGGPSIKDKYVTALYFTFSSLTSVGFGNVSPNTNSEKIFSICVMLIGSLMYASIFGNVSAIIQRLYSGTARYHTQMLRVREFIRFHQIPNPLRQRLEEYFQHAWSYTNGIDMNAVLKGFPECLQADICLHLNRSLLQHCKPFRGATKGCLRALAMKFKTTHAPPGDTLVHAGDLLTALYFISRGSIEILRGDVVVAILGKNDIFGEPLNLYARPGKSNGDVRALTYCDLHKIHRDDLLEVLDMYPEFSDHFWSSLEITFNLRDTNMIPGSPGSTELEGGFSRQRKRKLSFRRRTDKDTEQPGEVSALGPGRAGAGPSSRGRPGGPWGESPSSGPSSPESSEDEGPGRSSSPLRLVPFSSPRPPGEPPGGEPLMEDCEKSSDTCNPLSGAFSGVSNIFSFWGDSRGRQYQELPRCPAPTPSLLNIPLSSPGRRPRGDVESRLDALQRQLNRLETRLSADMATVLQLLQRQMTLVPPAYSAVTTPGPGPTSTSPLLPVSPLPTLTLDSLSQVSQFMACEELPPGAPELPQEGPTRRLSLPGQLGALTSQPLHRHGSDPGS
Outline: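 Measured: Tl+ flux via fluorescence (480/540 nm) in hERG-expressing U2OS cells after 1 h dye loading at room temperature.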

[11] = target: Cytochrome P450 3A4 (Homo sapiens) (UniProt P08684); assay: Cytochrome P450 Family 3 Subfamily A Member 4 (CYP3A4) small molecule antagonists: luciferase reporter qHTS assay (AID 1671201); note: nearly all actives have a fitted effect of over 50% in size; note: potency is the fitted concentration of half-maximal effect; for activity change, negative = inhibition: series mostly up to about 120 µM
Sequence of Cytochrome P450 3A4 (Homo sapiens) (P08684 whole entry, looked up): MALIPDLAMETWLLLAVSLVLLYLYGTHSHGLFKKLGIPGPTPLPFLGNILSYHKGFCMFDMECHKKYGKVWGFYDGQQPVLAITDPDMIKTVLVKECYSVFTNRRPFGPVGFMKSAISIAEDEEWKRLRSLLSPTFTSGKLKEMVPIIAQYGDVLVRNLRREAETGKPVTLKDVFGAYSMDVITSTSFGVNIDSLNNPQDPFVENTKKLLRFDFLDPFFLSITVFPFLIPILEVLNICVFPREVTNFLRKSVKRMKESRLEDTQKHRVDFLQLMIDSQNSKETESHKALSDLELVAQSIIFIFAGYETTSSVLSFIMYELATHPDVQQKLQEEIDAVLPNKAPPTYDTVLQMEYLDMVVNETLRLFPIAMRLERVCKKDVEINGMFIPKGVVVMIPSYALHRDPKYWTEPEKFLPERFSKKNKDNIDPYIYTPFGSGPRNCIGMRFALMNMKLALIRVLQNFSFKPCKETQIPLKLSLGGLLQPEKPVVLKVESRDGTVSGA
Outline: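 Setup: enzyme-substrate mix, compound pin transfer, 10 min RT. Reaction: NADPH regeneration solution, 1 h RT. Readout: detection reagent stops turnover, luminescence measured after 20 min, expressed in relative luminescence units.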

Nc1nc2ccccc2[nH]1
Potency [1]: inactive
Potency [2]: inactive
Potency [3]: inactive
Potency [4]: inactive
Potency [5]: inactive
Potency [6]: 62.5 µM (active)
Potency [7]: inactive
Potency [8]: inactive
Potency [9]: inactive
Potency [10]: inactive
Potency [11]: inactive

CCCCOCCOC(=O)c1ccccc1C(=O)OCCOCCCC
Potency [1]: inactive
Potency [2]: inactive
Potency [3]: inactive
Potency [4]: inactive
Potency [5]: 59.8 µM (active) and inactive
Potency [6]: 31 µM (active) and 25.2 µM (active)
Potency [7]: 3.48 µM (active) and 1.78 µM (active)
Potency [8]: 6.95 µM (active) and 7.1 µM (active)
Potency [9]: 19.6 µM (active) and 15.9 µM (active)
Potency [10]: inactive

CCC[C@H](N[C@@H](C)C(=O)N1[C@H](C(=O)O)C[C@@H]2CCCC[C@@H]21)C(=O)OCC
Potency [1]: inactive
Potency [2]: inactive
Potency [3]: inactive
Potency [4]: inactive
Potency [5]: inactive
Potency [6]: inactive
Potency [7]: inactive
Potency [8]: inactive
Potency [9]: 17.4 µM (active) and inactive
Potency [10]: inactive
Potency [11]: inactive

c1cnc2cc3c(cc2n1)C1CNCC3C1
Potency [1]: inactive
Potency [2]: inactive
Potency [3]: inactive
Potency [4]: inactive
Potency [5]: inactive
Potency [6]: inactive
Potency [7]: inactive
Potency [8]: inactive
Potency [9]: inactive
Potency [10]: inactive

C/C=C/c1ccc(OCC)c(O)c1
Potency [1]: inactive
Potency [2]: inactive
Potency [3]: inactive
Potency [4]: inactive
Potency [5]: inactive
Potency [6]: inactive
Potency [7]: 20 µM (active) and 25.2 µM (active)
Potency [8]: 35.6 µM (active) and 28.3 µM (active)
Potency [9]: 7.1 µM (active) and 7.96 µM (active)
Potency [10]: inactive

COc1ccc(COC(C)=O)cc1
Potency [1]: inactive
Potency [2]: inactive
Potency [3]: inactive
Potency [4]: inactive
Potency [5]: inactive
Potency [6]: inactive
Potency [7]: 45.6 µM (active) and inactive
Potency [8]: inactive
Potency [9]: 28.8 µM (active) and 44.8 µM (active)
Potency [10]: inactive
Potency [11]: inactive

NC(Cc1ccc(Cl)cc1)C(=O)O (stereo not given)
caspase activation [1]: -0.871% [at 0.349 µM] (inactive)
activity change, negative = cytotoxicity [2]: 10.4% [at 0.349 µM] (inactive)
caspase-3/7 activation [3]: 1.39% [at 0.349 µM] (inactive)
activity change, negative = cytotoxicity [4]: -2.01% [at 0.349 µM] (inactive)
activation [5]: -5.94% [at 0.349 µM] (inactive)
activity change, negative = inhibition [6]: -0.77% [at 0.435 µM] (inactive)
activity change, negative = inhibition [7]: 18.5% [at 0.435 µM] (inactive)
activity change, negative = inhibition [8]: 6.61% [at 0.435 µM] (inactive)
activity change, negative = inhibition [9]: 10.8% [at 0.435 µM] (inactive)
activity change, negative = inhibition [10]: 10.3% [at 0.29 µM] (inactive)
activity change, negative = inhibition [11]: 0.0907% [at 0.435 µM] (inactive)

O=C(Cl)c1cccc(C(=O)Cl)c1
Potency [1]: inactive
Potency [2]: inactive
Potency [3]: inactive
Potency [4]: inactive
Potency [5]: inactive
Potency [6]: inactive
Potency [7]: 79.6 µM (active) and inactive
Potency [9]: inactive
Potency [10]: inactive

CCn1c2ccccc2c2cc(N)ccc21
Potency [1]: inactive
Potency [2]: 53.9 µM (active) and inactive and 43.3 µM (active)
Potency [3]: inactive
Potency [4]: inactive and 30.6 µM (active)
Potency [5]: 5.39 µM (active) and 30.6 µM (active) and inactive
Potency [6]: 703 nM (active) and 3.99 µM (active) and 10 µM (active)
Potency [7]: 4.43 µM (active) and 31.7 µM (active) and 12.6 µM (active)
Potency [8]: 12.5 µM (active) and 31.7 µM (active) and 28.3 µM (active)
Potency [9]: 626 nM (active) and 2.24 µM (active) and 5.03 µM (active)
Potency [10]: inactive

CC[C@@H](N)CO
Potency [1]: inactive
Potency [2]: inactive
Potency [3]: inactive
Potency [4]: inactive
Potency [5]: inactive
Potency [6]: inactive
Potency [7]: inactive
Potency [8]: inactive
Potency [10]: inactive
Potency [11]: inactive

CCCCCCCCCCCC[N+](C)(C)C
Potency [1]: inactive
Potency [2]: 68.4 µM (active)
Potency [3]: inactive
Potency [4]: inactive
Potency [5]: 24.3 µM (active) and 61.1 µM (active)
Potency [6]: 3.55 µM (active) and 3.56 µM (active) and 2.24 µM (active)
Potency [7]: inactive and 79.6 µM (active)
Potency [8]: inactive
Potency [9]: inactive
Potency [10]: 21.9 µM (active)
Potency [11]: inactive

O=C(O)CP(=O)(O)O
Potency [1]: inactive
Potency [2]: inactive
Potency [3]: inactive
Potency [4]: inactive
Potency [5]: inactive
Potency [6]: inactive
Potency [7]: inactive
Potency [8]: inactive
Potency [10]: inactive
Potency [11]: inactive

Clc1ccc2c(c1)C(N1CCNCC1)=Nc1ccccc1O2
Potency [1]: inactive
Potency [2]: inactive
Potency [3]: inactive
Potency [4]: inactive
Potency [5]: inactive
Potency [6]: 3.99 µM (active) and 3.09 µM (active)
Potency [7]: 63.3 µM (active) and inactive
Potency [8]: 17.8 µM (active) and inactive
Potency [10]: 43.6 µM (active) and 19 µM (active)
Potency [11]: 7.96 µM (active) and 4.9 µM (active)

C=C(C)C(=O)O
Potency [1]: inactive
Potency [2]: inactive
Potency [3]: inactive
Potency [4]: inactive
Potency [5]: inactive
Potency [6]: inactive
Potency [7]: inactive
Potency [8]: inactive
Potency [9]: inactive
Potency [10]: inactive
Potency [11]: inactive

CC(C)(C)c1ccccc1
Potency [1]: inactive
Potency [2]: inactive
Potency [3]: inactive
Potency [4]: inactive
Potency [5]: inactive
Potency [6]: inactive
Potency [7]: inactive
Potency [9]: 20 µM (active)
Potency [10]: inactive
Potency [11]: inactive
